Data on seven compounds can be found in PubChem BioAssay (NCATS).

Values joined by “and” are separate entries in the source; they are usually repeats but may differ in a detail not shown here. Identical values can stand only once. Records with an inconclusive call do not appear. Active and inactive are the calls of the source. Unless noted, the call rests on the fitted dose curve; in most records, active means well fitted curve in the direction sought with a large enough effect; inconclusive means small, poorly fitted or top-dose-only effect, or another doubt; inactive means no such curve, though single readings can be large; an effect the other way counts as inactive or inconclusive.

Experiment [1] deals with Vitamin D3 receptor (Homo sapiens) (UniProt P11473). Nature of the experiment: qHTS assay for small molecule antagonists of vitamin D receptor signaling (AID 588541; calls by dose curve;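 further: receptor activated by calcitriol during compound treatment; series mostly up to about 77 µM; on the % scale 0 is the no-effect control and ±100 the full control effect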). The method in brief: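 VDR-UAS-bla HEK293T cells in 2% charcoal-stripped FBS were stimulated with 1-alpha,25-dihydroxyvitamin D3 (3 nM final) plus compound for 16 h at 37 C. The beta-lactamase CCF4 readout was normalized to 50 nM agonist and DMSO, and Hill fits gave IC50.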
Chain of Vitamin D3 receptor (Homo sapiens) (P11473 whole entry, looked up): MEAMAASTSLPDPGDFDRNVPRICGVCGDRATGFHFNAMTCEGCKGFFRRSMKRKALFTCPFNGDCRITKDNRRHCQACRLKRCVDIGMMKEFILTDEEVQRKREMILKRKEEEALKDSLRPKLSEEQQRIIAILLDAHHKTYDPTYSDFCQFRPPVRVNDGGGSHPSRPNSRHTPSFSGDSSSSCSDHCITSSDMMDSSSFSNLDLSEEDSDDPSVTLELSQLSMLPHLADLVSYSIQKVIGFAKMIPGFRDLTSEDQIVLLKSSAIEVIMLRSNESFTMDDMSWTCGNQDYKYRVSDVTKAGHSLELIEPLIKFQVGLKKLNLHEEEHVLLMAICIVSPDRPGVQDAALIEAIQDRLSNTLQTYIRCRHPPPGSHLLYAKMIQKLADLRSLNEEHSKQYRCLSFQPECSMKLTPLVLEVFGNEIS
(Quantitative high-throughput screening tests each substance at several concentrations.)

Experiment [2] shares this target. Nature of the experiment: qHTS assay for small molecule agonists of vitamin D receptor signaling (AID 588543; calls by dose curve;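 further: 0% = DMSO basal and 100% = reference agonist control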). The essentials:
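qHTS in agonist mode: compound titrations stimulate a VDR-driven β-lactamase reporter in HEK293T cells over 16 h at 37 °C. Response normalized to 50 nM 1α,25-dihydroxyvitamin D3 = 100%, DMSO = 0%; Hill fitting gives EC50 and maximal response.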

Experiment [3] is described as follows: qHTS assay for small molecule agonists of retinoid X receptor alpha signaling (AID 588544; calls by dose curve). The conditions noted are these: HEK293T RXRa-UAS-bla, beta-lactamase reporter, 18 h; 530 nm emission.
For experiment [4], the target named is Retinoic acid receptor RXR-alpha (Homo sapiens) (UniProt P19793). The description is as above.
Chain of Retinoic acid receptor RXR-alpha (Homo sapiens) (P19793 whole entry, looked up): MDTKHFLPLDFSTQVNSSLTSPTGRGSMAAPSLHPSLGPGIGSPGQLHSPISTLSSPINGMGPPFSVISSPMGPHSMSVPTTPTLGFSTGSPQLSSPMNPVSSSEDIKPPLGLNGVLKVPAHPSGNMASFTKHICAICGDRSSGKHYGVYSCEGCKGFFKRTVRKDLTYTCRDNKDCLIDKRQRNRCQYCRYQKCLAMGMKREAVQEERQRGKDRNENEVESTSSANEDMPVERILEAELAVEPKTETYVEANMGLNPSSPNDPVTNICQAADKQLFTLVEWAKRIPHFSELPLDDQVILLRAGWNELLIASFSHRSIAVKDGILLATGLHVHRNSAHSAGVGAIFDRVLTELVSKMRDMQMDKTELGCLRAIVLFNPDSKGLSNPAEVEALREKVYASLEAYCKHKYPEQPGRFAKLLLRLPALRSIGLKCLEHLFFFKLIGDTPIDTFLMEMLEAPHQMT
The target in experiment [5] is Thyroid hormone receptor beta (Homo sapiens) (UniProt P10828). Nature of the experiment: qHTS assay for small molecule agonists of thyroid hormone receptor beta signaling (AID 588545; calls by dose curve;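 further: 0% = DMSO only and 100% = 10 nM T3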). The method in brief: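 Compounds were tested as agonists in TR-UAS-bla-GripTite HEK 293 cells. After 18 hrs at 37 C, CCF4 substrate was added and fluorescence read after 2 hrs at room temperature.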
Chain of Thyroid hormone receptor beta (Homo sapiens) (P10828 whole entry, looked up): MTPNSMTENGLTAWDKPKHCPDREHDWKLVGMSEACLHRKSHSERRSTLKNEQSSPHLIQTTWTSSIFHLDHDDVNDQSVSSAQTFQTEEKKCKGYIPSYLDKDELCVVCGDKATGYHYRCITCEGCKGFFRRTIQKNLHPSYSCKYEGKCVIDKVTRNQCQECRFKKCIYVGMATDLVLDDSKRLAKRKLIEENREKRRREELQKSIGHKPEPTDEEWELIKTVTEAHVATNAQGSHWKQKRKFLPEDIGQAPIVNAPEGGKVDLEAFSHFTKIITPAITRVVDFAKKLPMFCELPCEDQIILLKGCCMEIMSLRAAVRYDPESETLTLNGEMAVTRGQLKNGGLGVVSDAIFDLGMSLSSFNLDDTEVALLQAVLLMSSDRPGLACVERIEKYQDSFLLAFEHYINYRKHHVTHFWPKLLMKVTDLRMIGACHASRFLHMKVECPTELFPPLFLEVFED

Experiment [6] is described as follows: qHTS assay for small molecule antagonists of retinoid X receptor alpha signaling (AID 588546).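 Further: cells stimulated with 9-cis-retinoic acid as agonist; on the % scale 0 is the no-effect control and ±100 the full control effect.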 The conditions noted are these: HEK293T RXRa-UAS-bla, beta-lactamase ratio, antagonist mode; measured here: W530 green channel, cytotoxicity proxy. The method in brief: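 Beta-lactamase reporter inhibition, read as CCF4 fluorescence ratio (ex 405, em 460/530 nm) after 2 h at RT. HEK293T UAS-bla cells, 2500/well, were stimulated with 9-cis-RA at 500 or 100 nM final alongside test compound for 18 h at 37 C.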

Experiment [7] addresses Thyroid hormone receptor beta (Homo sapiens) (UniProt P10828). Nature of the experiment: qHTS assay for small molecule antagonists of thyroid hormone receptor beta signaling (AID 588547; active means well fitted inhibition curve with a large enough effect in the signal ratio, with a control signal flat, not every such curve was filed as active; the % refers to the signal ratio;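 further: cells stimulated with 0.4 nM T3 agonist during compound exposure; series mostly up to about 77 µM; on the % scale 0 is the no-effect control and ±100 the full control effect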). The conditions noted are these: TR-UAS-bla HEK293, beta-lactamase ratio, antagonist mode, 18 h. The essentials:
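TR-UAS-bla GripTite HEK293 cells in 2% charcoal/dextran FBS medium; compounds 0.59 nM to 92 uM with T3 at 0.4nM final, 18 h at 37 C. Beta-lactamase read by CCF4 fluorescence (460/530 nm); Hill fits gave IC50 and efficacy.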

Experiment [8] has as its target Voltage-gated inwardly rectifying potassium channel KCNH2 (Homo sapiens) (UniProt Q12809). Nature of the experiment: qHTS Assay for Small Molecule Inhibitors of the Human hERG Channel Activity (AID 588834).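 Further: U2OS cells transduced with hERG by BacMam; top concentration of the series differs between compounds; on the % scale 0 is the no-effect control and ±100 the full control effect; lower thallium flux fluorescence means stronger hERG block; nearly all actives have a fitted effect of over 50% in size.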 The essentials:
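Cells were infected with hERG-BacMam virus for 4 hrs at room temperature, grown overnight, then seeded at 2000/well. After dye loading and roughly 10 min compound treatment, thallium influx was triggered and fluorescence recorded.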

The target of experiment [9] is Luciferin 4-monooxygenase (Photinus pyralis) (UniProt P08659). Nature of the experiment: Biochemical firefly luciferase enzyme assay for NPC (AID 624030).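 Further: purified P. pyralis luciferase at 10 nM with luciferin and ATP substrate; series mostly up to about 59 µM; 0% = DMSO and -100% = full luciferase inhibition by PTC124 control; nearly all actives have a fitted effect of over 70% in size.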 The method in brief: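 Purified P. pyralis luciferase at 10 nM in 50 mM Tris Acetate (final), luminescence read within 5 minutes of enzyme addition to compounds. Activity normalised to PTC124 versus DMSO; concentration-response curves classed by r2, magnitude and activity.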
Chain of Luciferin 4-monooxygenase (Photinus pyralis) (P08659 whole entry, looked up): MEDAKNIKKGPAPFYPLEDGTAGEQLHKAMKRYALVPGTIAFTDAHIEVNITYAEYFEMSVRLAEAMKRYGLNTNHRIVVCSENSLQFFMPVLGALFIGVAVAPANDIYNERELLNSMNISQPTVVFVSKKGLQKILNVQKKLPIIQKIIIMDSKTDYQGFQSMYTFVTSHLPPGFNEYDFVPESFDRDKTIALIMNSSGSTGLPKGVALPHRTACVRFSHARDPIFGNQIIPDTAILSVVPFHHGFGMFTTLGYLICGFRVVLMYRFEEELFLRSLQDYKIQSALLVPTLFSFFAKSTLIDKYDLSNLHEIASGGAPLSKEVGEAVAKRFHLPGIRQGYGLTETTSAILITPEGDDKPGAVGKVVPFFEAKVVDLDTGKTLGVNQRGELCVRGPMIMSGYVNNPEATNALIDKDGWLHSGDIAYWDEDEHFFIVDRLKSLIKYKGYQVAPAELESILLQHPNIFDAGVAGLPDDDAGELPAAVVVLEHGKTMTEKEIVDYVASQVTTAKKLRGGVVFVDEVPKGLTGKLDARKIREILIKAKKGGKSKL

Experiment [10] in a line: S16 Schwann cell viability assay (CellTiter-Glo assay) (AID 624031).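 Further: cellular ATP luminescence as a viability measure; series mostly up to about 58 µM; plate controls were DMSO-treated cells for no effect and cell-free wells for full effect; nearly all actives have a fitted effect of over 70% in size.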 The essentials:
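Untransfected S16 rat Schwann cells; compound 24 h, 37 °C/5% CO2; CellTiter-Glo ATP luminescence. % activity vs no-cell wells and DMSO controls (0%); concentration-effect curves classed by r2, response magnitude, activity.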

The nature of experiment [11]: S16 Schwann cell PMP22 intronic element firefly luciferase assay (AID 624032). Further: potency means the concentration at half of the fitted maximal effect; nearly all actives have a fitted effect of over 30% in size. The method in brief: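 Rat S16 Schwann cells stably carrying firefly luciferase driven by a PMP22 intronic element, in 10% FBS, treated 24 h at 37 C. ONE-Glo luminescence normalized to PTC124 control and DMSO (0%); curves classed by r2, magnitude and activity.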
Experiment [12] is described as follows: S16 Schwann cell PMP22 intronic element beta-lactamase assay (AID 624044; calls by dose curve; further: nearly all actives have a fitted effect of over 15% in size; further: potency means the concentration at half of the fitted maximal effect). The essentials:
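Beta-lactamase reporter under a PMP22 intronic regulatory element in stable S16 rat Schwann cells; 24 h compound exposure. 460 nm blue signal normalized between DMSO (0%) and potassium clavulanate, with 535 nm FRET tracking viability; curves classed by r2 and response.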

Experiment [13] concerns the target Glucagon-like peptide 1 receptor (Homo sapiens) (UniProt P43220). Nature of the experiment: qHTS of GLP-1 Receptor Agonists: LOPAC Validation (AID 624148).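 Further: 0% is about no effect; higher luminescence signal means agonism.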 The essentials:
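HEK293 cells stably co-expressing GLP-1R and a cAMP-responsive luciferase reporter, plated 12 hours before compound, then incubated 4-6 hr at 37 deg C. Luminescence read 12 min after detection reagent.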

The nature of experiment [14]: qHTS of Nrf2 Activators: LOPAC Validation (AID 624149). Further: 0% is about no effect. The essentials: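 Luciferase signal from ARE activation, read with Steady-Glo after 30 min at room temperature. Compounds were pin-transferred onto AREc32_Fluc cells (1000/well, OPTI-MEM/5% FBS, seeded overnight) and left 24 hr at 37 deg C.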
The nature of experiment [15]: HTS Assay for Allosteric Antagonists of the Human D2 Dopamine Receptor: Hit Validation in HTRF (AID 624455).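 Further: stable D1 dopamine receptor cell line scored for blocking the D1 response; on the % scale 0 is the no-effect control and ±100 the full control effect.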 The essentials: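 Inhibition of the D1-mediated response was measured by HTRF. Cells used were a line stably expressing the D1 dopamine receptor.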
(In general: TR-FRET usually uses a lanthanide donor and a delayed reading to cut background.)

A short description of experiment [16]: qHTS of Trypanosoma Brucei Inhibitors: LOPAC Validation (AID 624147). Further: 0% is about no effect. The essentials:
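Luminescence from Kinase-Glo Plus, added after a 45-minute room-temperature reaction, served as the end-point read-out. The enzyme and substrate were preincubated with compound before ADP (130 uM final) initiated turnover. Concentration-effect curves came from normalized qHTS data.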

For experiment [17], the target named is Glutaminase kidney isoform, mitochondrial (Homo sapiens) (UniProt O94925). Nature of the experiment: qHTS for Inhibitors of Glutaminase (GLS): LOPAC Validation (AID 624146).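 Further: glutamate product detected by oxidase and peroxidase coupled Amplex red fluorescence gain; series mostly up to about 46 µM; on the % scale 0 is the no-effect control and ±100 the full control effect; nearly all actives have a fitted effect of over 60% in size.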 The method in brief:
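Assay buffer: 45 mM KH2PO4 pH 8.2, 0.02% Tween-20. hKGA acts on L-glutamine (1 mM solution added); product glutamate is reported by an oxidase/peroxidase Amplex Red coupling, with fluorescence taken at baseline and 30 min.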

Chain of Voltage-gated inwardly rectifying potassium channel KCNH2 (Homo sapiens) (Q12809 whole entry, looked up): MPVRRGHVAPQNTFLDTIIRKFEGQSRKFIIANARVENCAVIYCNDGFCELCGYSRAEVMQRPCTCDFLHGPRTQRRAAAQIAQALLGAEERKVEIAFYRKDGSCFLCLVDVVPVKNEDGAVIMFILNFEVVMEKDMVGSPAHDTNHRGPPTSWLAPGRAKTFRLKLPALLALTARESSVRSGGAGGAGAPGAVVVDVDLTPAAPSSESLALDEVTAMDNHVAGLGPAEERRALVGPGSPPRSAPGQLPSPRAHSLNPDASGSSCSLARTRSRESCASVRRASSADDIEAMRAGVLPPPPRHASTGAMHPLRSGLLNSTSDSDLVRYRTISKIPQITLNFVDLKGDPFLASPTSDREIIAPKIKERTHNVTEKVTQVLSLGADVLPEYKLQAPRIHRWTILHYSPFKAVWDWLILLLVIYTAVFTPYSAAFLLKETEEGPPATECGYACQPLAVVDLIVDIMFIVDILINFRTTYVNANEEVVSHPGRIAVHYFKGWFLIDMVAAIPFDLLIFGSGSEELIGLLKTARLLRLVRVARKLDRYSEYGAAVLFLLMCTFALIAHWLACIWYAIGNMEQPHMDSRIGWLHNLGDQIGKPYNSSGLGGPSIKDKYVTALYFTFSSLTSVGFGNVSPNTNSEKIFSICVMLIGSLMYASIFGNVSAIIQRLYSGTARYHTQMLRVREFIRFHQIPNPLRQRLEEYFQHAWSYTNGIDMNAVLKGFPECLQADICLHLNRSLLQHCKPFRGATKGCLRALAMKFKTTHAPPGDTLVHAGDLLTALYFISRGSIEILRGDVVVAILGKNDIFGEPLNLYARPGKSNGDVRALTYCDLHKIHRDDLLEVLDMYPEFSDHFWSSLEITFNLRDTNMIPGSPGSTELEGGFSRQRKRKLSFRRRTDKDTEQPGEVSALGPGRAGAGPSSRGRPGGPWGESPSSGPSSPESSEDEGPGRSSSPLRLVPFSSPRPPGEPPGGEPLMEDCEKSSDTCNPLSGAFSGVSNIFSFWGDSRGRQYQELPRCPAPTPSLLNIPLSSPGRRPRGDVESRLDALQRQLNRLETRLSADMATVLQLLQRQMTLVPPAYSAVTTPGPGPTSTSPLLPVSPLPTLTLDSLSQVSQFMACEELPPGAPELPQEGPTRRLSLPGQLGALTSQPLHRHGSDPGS
Chain of Glucagon-like peptide 1 receptor (Homo sapiens) (P43220 whole entry, looked up): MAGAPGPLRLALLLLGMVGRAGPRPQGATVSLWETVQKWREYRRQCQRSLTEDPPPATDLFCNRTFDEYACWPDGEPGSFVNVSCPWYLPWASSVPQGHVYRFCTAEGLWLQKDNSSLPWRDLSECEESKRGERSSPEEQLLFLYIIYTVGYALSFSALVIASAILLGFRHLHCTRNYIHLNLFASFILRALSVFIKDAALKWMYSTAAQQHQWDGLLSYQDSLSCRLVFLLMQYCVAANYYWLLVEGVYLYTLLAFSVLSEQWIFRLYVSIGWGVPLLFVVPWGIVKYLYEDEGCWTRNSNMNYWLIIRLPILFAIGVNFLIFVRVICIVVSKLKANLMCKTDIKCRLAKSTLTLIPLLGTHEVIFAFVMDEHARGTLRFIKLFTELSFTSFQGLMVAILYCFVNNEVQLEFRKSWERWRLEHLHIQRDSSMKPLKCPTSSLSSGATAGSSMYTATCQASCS
Chain of Glutaminase kidney isoform, mitochondrial (Homo sapiens) (O94925 whole entry, looked up, canonical isoform): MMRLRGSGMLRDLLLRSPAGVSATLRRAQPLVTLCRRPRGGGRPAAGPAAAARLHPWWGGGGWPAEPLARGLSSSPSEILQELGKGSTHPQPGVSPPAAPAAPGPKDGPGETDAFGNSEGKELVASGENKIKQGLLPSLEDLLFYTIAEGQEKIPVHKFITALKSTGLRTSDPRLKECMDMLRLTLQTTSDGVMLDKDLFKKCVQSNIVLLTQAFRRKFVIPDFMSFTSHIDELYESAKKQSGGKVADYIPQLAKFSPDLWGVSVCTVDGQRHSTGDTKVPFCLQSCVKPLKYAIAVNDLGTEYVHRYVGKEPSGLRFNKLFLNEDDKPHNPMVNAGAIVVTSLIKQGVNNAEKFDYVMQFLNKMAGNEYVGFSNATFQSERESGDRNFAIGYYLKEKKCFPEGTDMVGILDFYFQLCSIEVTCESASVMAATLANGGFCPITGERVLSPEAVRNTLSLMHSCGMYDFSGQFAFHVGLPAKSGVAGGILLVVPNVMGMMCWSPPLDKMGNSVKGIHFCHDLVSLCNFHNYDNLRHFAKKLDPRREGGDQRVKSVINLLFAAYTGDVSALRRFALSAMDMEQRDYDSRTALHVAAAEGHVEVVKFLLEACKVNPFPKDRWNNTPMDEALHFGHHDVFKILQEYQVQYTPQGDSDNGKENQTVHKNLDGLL

`CC1(C)[C@@H]2CC[C@@]1(C)C(=O)C2`: the result in experiment [1], in experiment [2], in experiment [4] and in [5] was inactive. The max response in experiment [3] is -8.55%; in [6], 1.15%. Moreover, the activity change % (negative = inhibition) in experiment [7] is -4.32% (inactive). The Potency entry in experiment [8], in [9] and in experiment [10] was “inactive” in each case. The Potency in experiment [11] is 2.56 µM (active); in experiment [12], 9.99 µM (active).
Turning to `CC1(C)S[C@@H]2[C@H](NC(=O)Cc3ccccc3)C(=O)N2[C@H]1C(=O)O` (tested in a mixture with another compound), the Potency entry in [8] is “inactive”.
For `COC(=O)C1=C(C)NC(C)=C(C(=O)OC)C1c1ccccc1[N+](=O)[O-]`, the call in experiment [2], in experiment [5], in experiment [13], in experiment [14] and in experiment [15] was inactive. For the same compound, in [6], the max response was 8.81%. Besides, the activity change % (negative = inhibition) in experiment [7] is -6% (inactive). The Potency entry in experiment [9], in experiment [10] and in [12] was “inactive” throughout.
As for `NCCNCCNCCNCCN`, the result in experiment [1], in experiment [2], in experiment [4] and in experiment [5] was inactive. For the same compound, the max response in experiment [3] was -10.7% and -8.96%; in [6], -6.87%. Also, in experiment [7], the activity change % (negative = inhibition) was -25.9% (inactive) and -19% (inactive). Moreover, the Potency entry in experiment [8], in experiment [9] and in [10] was “inactive” each time.
Take `CN(C)CCC=C1c2ccccc2CCc2ccccc21`: the outcome in [1], in experiment [2], in experiment [4], in experiment [5], in [16] and in experiment [13] was inactive. Besides, the result in experiment [14] and in experiment [15] was inactive. The max response in experiment [3] stood at 20%. The Potency result in experiment [9] is “inactive”.
On to `CC12CCC(CC1)C(C)(C)O2`, for which the call in experiment [1], in [2] and in experiment [4] was inactive. Besides, the max response in experiment [3] was -11.5%; in experiment [6], -6.73%. Further, the activity change % (negative = inhibition) in experiment [7] was 18.1% (inactive). Further, the Potency entry in experiment [8], in experiment [9] and in experiment [10] was “inactive” in each case.
As for `COc1ccc(Cl)cc1C(=O)NCCc1ccc(S(=O)(=O)NC(=O)NC2CCCCC2)cc1`, the call in experiment [5], in [16], in experiment [13], in experiment [14] and in experiment [15] was inactive. The max response in experiment [6] was found to be 15.3%. Moreover, the activity change % (negative = inhibition) in [7] was 12.2% (inactive). Besides, the Potency result in [9], in [10], in experiment [12] and in [17] was “inactive” in each case.
